Measured values taken from ChEMBL document CHEMBL3988442, “University of Dundee, Small-Polar-MMV Screening Library” (2021).

Legend:
[1] = target: T1, Aspartate--tRNA(Asp/Asn) ligase (Mycobacterium tuberculosis (strain ATCC 25618 / H37Rv)) (UniProt P9WFW3); test: Assay for Asp RNA synthetase-1 from Mycobacterium tuberculosis; format: functional; design: scale not given: direction of the effect not stated beside the values; conditions: 30 µM; note: in the data most compounds retested in dose-response had high values
T1 sequence (whole entry): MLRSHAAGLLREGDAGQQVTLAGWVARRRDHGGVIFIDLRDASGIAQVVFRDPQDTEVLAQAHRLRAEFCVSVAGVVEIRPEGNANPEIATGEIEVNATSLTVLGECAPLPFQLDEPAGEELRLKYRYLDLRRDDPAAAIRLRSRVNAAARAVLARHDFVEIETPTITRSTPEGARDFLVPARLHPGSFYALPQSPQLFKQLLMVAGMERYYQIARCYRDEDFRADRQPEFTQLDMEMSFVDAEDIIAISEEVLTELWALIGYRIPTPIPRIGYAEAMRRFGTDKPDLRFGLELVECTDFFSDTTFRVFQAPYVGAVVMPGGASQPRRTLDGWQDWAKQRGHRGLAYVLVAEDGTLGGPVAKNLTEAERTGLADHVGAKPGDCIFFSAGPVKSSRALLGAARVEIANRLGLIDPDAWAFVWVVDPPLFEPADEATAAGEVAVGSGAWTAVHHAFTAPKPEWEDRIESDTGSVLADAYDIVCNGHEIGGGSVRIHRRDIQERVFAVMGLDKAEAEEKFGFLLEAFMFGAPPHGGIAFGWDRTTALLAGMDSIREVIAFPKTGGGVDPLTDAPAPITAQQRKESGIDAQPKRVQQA

[2] = target: Shiga toxin 2 (Escherichia coli O157:H7) (UniProt P09385+P09386); test: E. coli 0.157:H7 Shiga Toxin SOP - stx2 screening assay; format: functional; design: scale not given: direction of the effect not stated beside the values; conditions: 30 µM

SMILES: Cc1cccc(-c2ccc(C(=O)NCCN(C)C3CC3)c(=O)[nH]2)c1
- Percent Effect [1]: 4.25%
- Percent Effect [2]: 19.3%

SMILES: CCc1ccc(C(=O)NC2CCN(c3cnn(C)c3)C2=O)o1 (stereo not given)
- Percent Effect [1]: 3.57%
- Percent Effect [2]: -7.19%

SMILES: Cc1cn(CC(=O)NC2CCN(S(C)(=O)=O)CC2)c2ccccc12
- Percent Effect [1]: 2.86%
- Percent Effect [2]: -10.4%

SMILES: Cc1nnc(C(C)NCC2(c3ccc(Cl)cc3)CCCC2)o1 (stereo not given)
- Percent Effect [1]: 4.47%
- Percent Effect [2]: 3.13%

SMILES: Cc1noc(C)c1CN1C[C@@H]2COC[C@H](C(=O)N3CCCCO3)[C@@H]2C1
- Percent Effect [1]: 4.46%
- Percent Effect [2]: 5.31%

SMILES: Cc1ccc(=O)n(CC2(O)CCN(Cc3cnc(C)nc3)CC2)n1
- Percent Effect [1]: 1.71%
- Percent Effect [2]: 5.87%

SMILES: Cc1c(C)n(Cc2ccccn2)c2nc3c(c(N)c12)CCCC3
- Percent Effect [1]: -2.53%
- Percent Effect [2]: -3.33%

SMILES: Cn1cc(C(=O)CC2CCCN2C(=O)c2n[nH]c3ccccc23)cn1 (stereo not given)
- Percent Effect [1]: -3.71%
- Percent Effect [2]: 0.49%

SMILES: CC(C)Cc1cc(C(=O)NCc2nnc[nH]2)[nH]n1
- Percent Effect [1]: 1.11%
- Percent Effect [2]: 2.04%

SMILES: Cc1ccc2c(c1)CCC21CCN(C(=O)CO)CC1
- Percent Effect [1]: 5.32%
- Percent Effect [2]: -38.4%

SMILES: Cc1nnc(NCC2(c3ccccc3)CC2)c(C#N)c1C
- Percent Effect [1]: 1.73%
- Percent Effect [2]: 15.4%

SMILES: Cn1cnc(S(=O)(=O)NCCCN2CCOCC2)c1Cl
- Percent Effect [1]: 3.04%
- Percent Effect [2]: 18.7%

SMILES: O=C(O)c1ccc2ccc(N3CCN(CC4CC4)CC3)n2c1
- Percent Effect [1]: -6.96%
- Percent Effect [2]: -15.7%

SMILES: Cc1ccc(-c2cn[nH]c2C2CCCN(c3nccc(N)n3)C2)cc1 (stereo not given)
- Percent Effect [1]: 2.79%
- Percent Effect [2]: -37.9%

SMILES: Cc1ncsc1C(=O)N(C)Cc1ccncc1
- Percent Effect [1]: -4.5%
- Percent Effect [2]: 27.3%

SMILES: COCCO[C@@H]1CCN(C(=O)c2ccc(C)o2)[C@@H]1Cc1cccnc1
- Percent Effect [1]: -0.436%
- Percent Effect [2]: -14.3%

SMILES: Nc1nccc(N2CCCC(CO)(CCOc3ccccc3)C2)n1 (stereo not given)
- Percent Effect [1]: 9.3%
- Percent Effect [2]: -17.8%

SMILES: Cc1ccc(C(=O)N2CCN(Cc3nc(C(C)C)no3)CC2)c(=O)[nH]1
- Percent Effect [1]: 2.27%
- Percent Effect [2]: 26.1%

SMILES: CNC(=O)c1nc2c(s1)CCN(C(=O)c1cccnc1)CC2
- Percent Effect [1]: 2.01%
- Percent Effect [2]: -18.2%

SMILES: CC(c1ccccc1)n1c(SCC(=O)O)nnc1-c1ccccc1Cl (stereo not given)
- Percent Effect [1]: 1%
- Percent Effect [2]: 2.71%
